Experimental data: PubChem BioAssay AID1159580 (chemical genetic matrix, 2015)
Several values for one entry are separate records, joined by “and”; a condition that tells them apart may be missing. Equal entries are not always repeated. Out of some 5,500 compounds screened, about 2,000 (36%) were called active. About 18% were inconclusive and are not listed. Cut-off read from the data, not from the text of the source: active = normalized growth mostly below about 0.91 (no sharp cut-off); inconclusive = no clear call, values can overlap the other calls; inactive = mostly above about 0.92. The list shows a part of the results.

Test: chemical genetic growth profiling, strain panel (AID 1159580);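 note: tested at 20 µM; growth read once vehicle control cultures reached saturation at 30 °C; 1 = growth at the plate median or of vehicle wells; lower values mean less growth of the strain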
Details: S. cerevisiae deletion strains, growth OD

Measured: normalized growth

CCN(CC)CCOC(=O)C1(C2CCCCC2)CCCCC1
active: locus YAL013W, strain DEP1, active compounds read low 0.892
inactive: locus YAL021C, strain ccr4, active compounds read low 0.925 | locus YAL026C, strain drs2, active compounds read low 0.97 | locus YAL030W, strain snc1, active compounds read low 0.985 | locus YAL040C, strain CLN3, active compounds read low 1.01 | locus YBL061C, strain skt5, active compounds read low 0.99 | locus YBR009C, strain hhf1, active compounds read low 0.97 | locus YBR021W, strain FUR4, active compounds read low 0.862 | locus YBR023C, strain chs3, active compounds read low 0.972 | locus YBR171W, strain sec66, active compounds read low 0.987 | locus YBR229C, strain ROT2, active compounds read low 1.01 | locus YBR231C, strain swc5, active compounds read low 0.998 | locus YBR279W, strain paf1, active compounds read low 0.973 | locus YCL011C, strain gbp2, active compounds read low 0.928 | locus YCL016C, strain dcc1, active compounds read low 0.95 | locus YCL029C, strain bik1, active compounds read low 0.99 | locus YCL061C, strain MRC1 (second series), active compounds read low 0.998 | locus YCL069W, strain vba3, active compounds read low 0.996 | locus YCR088W, strain abp1, active compounds read low 0.988 | locus YDL005C, strain med2, active compounds read low 0.985 | locus YDL035C, strain GPR1, active compounds read low 1.02 | locus YDL040C, strain nat1, active compounds read low 0.99 | locus YDL074C, strain BRE1, active compounds read low 0.965 | locus YDL101C, strain DUN1, active compounds read low 0.998 | locus YDL134C, strain PPH21, active compounds read low 1.02 | locus YDL185W, strain tfp1, active compounds read low 1 | locus YDL192W, strain arf1, active compounds read low 0.985 | locus YDR001C, strain nth1, active compounds read low 0.979 | locus YDR069C, strain doa4, active compounds read low 0.983 | locus YDR101C, strain arx1, active compounds read low 0.995 | locus YDR137W, strain rgp1, active compounds read low 1.08 | locus YDR150W, strain NUM1, active compounds read low 1.01 and 0.995 | locus YDR159W, strain sac3, active compounds read low 0.945 | locus YDR162C, strain NBP2, active compounds read low 1.01 | locus YDR195W, strain ref2 0.994 | locus YDR297W, strain sur2, active compounds read low 0.99 | locus YDR318W, strain mcm21, active compounds read low 0.972 | locus YDR334W, strain swr1, active compounds read low 0.98 | locus YDR335W, strain msn5, active compounds read low 0.981 | locus YDR363W, strain ESC2, active compounds read low 0.971 | locus YDR388W, active compounds read low 0.982 | locus YDR392W, strain spt3, active compounds read low 0.875 | locus YDR502C, strain sam2, active compounds read low 0.956 | locus YEL003W, strain gim4, active compounds read low 0.987 | locus YEL037C, strain rad23, active compounds read low 0.983 | locus YEL061C, strain CIN8 (second series), active compounds read low 0.978 | locus YEL061C, strain CIN8, active compounds read low 1 | locus YER002W, strain NOP16, active compounds read low 1.02 | locus YER015W, strain faa2, active compounds read low 0.944 | locus YER016W, strain bim1, active compounds read low 0.969 | locus YER110C, active compounds read low 0.988 | locus YER111C, strain swi4, active compounds read low 0.993 | locus YER155C, strain BEM2 (second series), active compounds read low 0.976 | locus YER155C, strain BEM2, active compounds read low 1.01 | locus YER167W, strain BCK2, active compounds read low 1.01 | locus YFR010W, strain ubp6, active compounds read low 0.972 | locus YGL078C, strain dbp3, active compounds read low 0.983 | locus YGL086W, strain mad1, active compounds read low 0.971 | locus YGL167C, strain pmr1, active compounds read low 0.985 | locus YGL173C, strain kem1, active compounds read low 1 | locus YGL227W, strain vid30, active compounds read low 0.974 | locus YGL240W, strain doc1, active compounds read low 0.984 | locus YGL248W, strain PDE1, active compounds read low 0.991 | locus YGL253W, strain hxk2, active compounds read low 0.985 | locus YGR078C, strain PAC10, active compounds read low 0.972 and 1.05 | locus YGR135W, strain pre9, active compounds read low 0.921 | locus YGR252W, strain gcn5, active compounds read low 0.889 | locus YHR013C, strain ard1, active compounds read low 0.944 | locus YHR027C, strain rpn1, active compounds read low 0.968 | locus YHR030C, strain SLT2, active compounds read low 1 and 1.05 | locus YHR079C, strain IRE1 (second series), active compounds read low 0.982 | locus YHR079C, strain IRE1, active compounds read low 1.02 | locus YHR094C, strain hxt1, active compounds read low 0.992 | locus YHR129C, strain ARP1, active compounds read low 1 | locus YHR142W, strain chs7, active compounds read low 0.987 | locus YHR200W, strain rpn10, active compounds read low 0.986 | locus YIL066C, strain RNR3, active compounds read low 1.01 | locus YIL073C, strain SPO22, active compounds read low 0.997 | locus YIL125W, strain kgd1, active compounds read low 0.99 | locus YIR030C, strain dcg1, active compounds read low 0.997 | locus YJL092W, strain hpr5, active compounds read low 0.969 | locus YJL095W, strain BCK1 (second series), active compounds read low 0.978 | locus YJL095W, strain BCK1, active compounds read low 0.929 and 1.04 | locus YJL115W, strain asf1, active compounds read low 0.983 | locus YJL129C, strain trk1, active compounds read low 0.98 | locus YJL134W, strain LCB3, active compounds read low 1.01 | locus YJL154C, strain vps35, active compounds read low 0.982 | locus YJL164C, strain tpk1, active compounds read low 0.951 | locus YJL166W, strain qcr8, active compounds read low 1 | locus YJL168C, strain set2, active compounds read low 0.981 | locus YJL187C, strain SWE1 (second series), active compounds read low 0.974 | locus YJR043C, strain POL32, active compounds read low 1.06 | locus YJR066W, strain TOR1, active compounds read low 0.951 | locus YJR075W, strain HOC1, active compounds read low 0.952 and 0.974 | locus YKL009W, strain mrt4, active compounds read low 0.971 | locus YKL068W, active compounds read low 0.992 | locus YKL085W, strain MDH1 (second series), active compounds read low 0.963 | locus YKL085W, strain MDH1, active compounds read low 0.963 | locus YKL160W, strain elf1, active compounds read low 1.01 | locus YKR001C, strain vps1, active compounds read low 1 | locus YKR026C, strain gcn3, active compounds read low 0.982 | locus YKR091W, strain srl3, active compounds read low 0.978 | locus YLL001W, strain dnm1, active compounds read low 0.998 | locus YLL026W, active compounds read low 0.997 | locus YLL041C, strain sdh2, active compounds read low 0.987 | locus YLR027C, strain aat2, active compounds read low 0.994 | locus YLR039C, strain RIC1, active compounds read low 1.3 | locus YLR058C, strain SHM2, active compounds read low 0.985 | locus YLR102C, strain apc9, active compounds read low 0.987 | locus YLR113W, strain HOG1, active compounds read low 1.05 | locus YLR221C, strain rsa3, active compounds read low 0.952 | locus YLR258W, strain gsy2, active compounds read low 0.955 | locus YLR262C, strain YPT6 (second series), active compounds read low 1.04 | locus YLR262C, strain YPT6, active compounds read low 1.25 | locus YLR268W, strain sec22, active compounds read low 0.965 | locus YLR320W, strain mms22, active compounds read low 0.93 | locus YLR330W, strain CHS5, active compounds read low 0.999 | locus YLR342W, strain FKS1 (second series), active compounds read low 0.905 | locus YLR342W, strain FKS1, active compounds read low 0.983 | locus YLR357W, strain rsc2, active compounds read low 0.965 | locus YLR370C, strain arc18, active compounds read low 0.979 | locus YLR371W, strain rom2, active compounds read low 0.973 | locus YLR384C, strain iki3, active compounds read low 0.993 | locus YLR418C, strain cdc73, active compounds read low 0.847 | locus YML016C, strain PPZ1, active compounds read low 0.997 | locus YML032C, strain rad52, active compounds read low 0.966 | locus YML120C, strain ndi1, active compounds read low 0.985 | locus YML124C, strain tub3, active compounds read low 0.984 | locus YMR058W, strain fet3, active compounds read low 0.983 | locus YMR078C, strain ctf18, active compounds read low 0.978 | locus YMR125W, strain sto1, active compounds read low 0.946 | locus YMR129W, active compounds read low 0.972 | locus YMR205C, strain PFK2, active compounds read low 0.985 | locus YMR223W, strain ubp8, active compounds read low 0.932 | locus YMR231W, strain pep5, active compounds read low 0.985 | locus YMR263W, strain SAP30, active compounds read low 0.984 and 1 | locus YMR307W, strain GAS1, active compounds read low 1.23 and 1.02 | locus YNL067W, strain RPL9B, active compounds read low 0.979 | locus YNL071W, strain lat1, active compounds read low 0.951 | locus YNL128W, strain TEP1, active compounds read low 1.02 | locus YNL153C, strain GIM3, active compounds read low 0.966 and 0.991 | locus YNL175C, strain NOP13, active compounds read low 1.02 | locus YNL183C, strain NPR1, active compounds read low 0.995 | locus YNL197C, strain WHI3, active compounds read low 1.06 | locus YNL209W, strain ssb2, active compounds read low 0.947 | locus YNL224C, strain SQS1, active compounds read low 1.01 | locus YNL233W, strain BNI4, active compounds read low 0.962 | locus YNL248C, strain rpa49, active compounds read low 0.948 | locus YNL250W, strain rad50, active compounds read low 0.979 | locus YNL271C, strain bni1, active compounds read low 0.973 | locus YNL298W, strain CLA4, active compounds read low 1 | locus YNL307C, strain MCK1, active compounds read low 0.968 | locus YNL322C, strain KRE1 (second series), active compounds read low 0.979 | locus YNR049C, strain mso1, active compounds read low 0.979 | locus YNR052C, strain pop2, active compounds read low 0.961 | locus YOL012C, strain htz1 0.807 | locus YOL147C, strain pex11, active compounds read low 0.99 | locus YOR001W, strain rrp6, active compounds read low 1.01 | locus YOR061W, strain CKA2, active compounds read low 1 | locus YOR069W, strain VPS5, active compounds read low 0.994 | locus YOR070C, strain gyp1, active compounds read low 0.968 | locus YOR080W, strain dia2, active compounds read low 0.982 | locus YOR083W, strain WHI5 (second series), active compounds read low 1.02 | locus YOR083W, strain WHI5, active compounds read low 0.965 | locus YOR106W, strain vam3, active compounds read low 1 | locus YOR136W, strain idh2, active compounds read low 0.998 | locus YOR144C, strain elg1, active compounds read low 0.997 | locus YOR184W, strain ser1, active compounds read low 0.992 | locus YOR231W, strain MKK1, active compounds read low 1.04 | locus YOR265W, strain rbl2, active compounds read low 0.991 | locus YOR270C, strain vph1, active compounds read low 0.85 | locus YOR290C, strain snf2, active compounds read low 0.939 | locus YOR316C, strain cot1, active compounds read low 0.992 | locus YPL051W, strain arl3, active compounds read low 0.984 | locus YPL055C, strain LGE1, active compounds read low 0.986 | locus YPL078C, strain atp4, active compounds read low 1.01 | locus YPL106C, strain sse1, active compounds read low 0.939 | locus YPL240C, strain hsp82, active compounds read low 0.984 | locus YPL241C, strain CIN2, active compounds read low 0.998 | locus YPL256C, strain CLN2, active compounds read low 1.05 | locus YPR119W, strain clb2, active compounds read low 0.99 | locus YPR141C, strain kar3, active compounds read low 0.993 | locus YPR163C, strain tif3, active compounds read low 0.988 | locus YPR167C, strain met16, active compounds read low 0.983 | strain wtn01, active compounds read low 0.957
